Reference: PubChem BioAssay (NCATS)
Values joined by “and” are separate entries in the source; they are usually repeats but may differ in a detail not shown here. Identical values can stand only once. Inconclusive results are not listed.

Test: qHTS Assay for Lipid Storage Modulators (AID 1519)
Conditions: Drosophila S3 cells, BODIPY lipid droplet/cell ratio, laser cytometry; measured here: cell count channel max response; cells loaded with oleic acid
Method in brief: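 Cells seeded at 5,000 per well were treated with compounds over a concentration series and loaded with oleic acid (400 uM, as added). Lipid droplet fluorescence (488 nm excitation, 500-530 nm channel) was read by laser-scanning cytometry and normalized to 20 uM Triacsin C.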
For `CC(C)=CCOc1c2occc2cc2ccc(=O)oc12`, the max response was 5.47%. For `NCC(O)c1ccc(O)cc1` (centres undefined), the max response was 15.4%. Compound `O=P1(NCCCl)OCCCN1CCCl` (centres undefined) has a max response of -5.65%. For `O=C1NCN(c2ccccc2)C12CCN(CC1COc3ccccc3O1)CC2` (centres undefined), the max response was 10.9%. Compound `CN1C[C@H](CNC(=O)OCc2ccccc2)C[C@@H]2c3cccc4c3c(cn4C)C[C@H]21` has a max response of -34%. Compound `CC(CCc1ccccc1)NC(C)C(O)c1ccc(O)cc1` (centres undefined) has a max response of -1.34%. `CC(=O)[C@H]1CC[C@H]2[C@@H]3CC[C@H]4C[C@H](O)CC[C@]4(C)[C@H]3C(=O)C[C@]12C` showed a max response of 15.7%. For `NCC1(CC(=O)O)CCCCC1`, the max response was -7.98% and 4.74%. For `CC[N+]1(C)CCCC(OC(=O)C(O)(c2ccccc2)c2ccccc2)C1` (centres undefined), the max response was 5.8%. Compound `CNCCC(Oc1ccc(C(F)(F)F)cc1)c1ccccc1` (centres undefined) has a max response of -0.474%. `Cc1ccc(S(=O)(=O)N[C@@H](CCCCN)C(=O)CCl)cc1` showed a max response of 1.11%. For `CC(C)C(=O)Nc1ccc([N+](=O)[O-])c(C(F)(F)F)c1`, the max response was -6.26% and 5.61%. For `CCCC(C)(COC(N)=O)COC(=O)NC(C)C` (centres undefined), the max response was 20.3% and 29.2%. For `O=c1c(O)c(-c2ccc(O)c(O)c2)oc2cc(O)cc(O)c12`, the max response was -77.5% and 18.5%. For `Cc1cc2c(C(C)C)c(O)c(O)c(C=O)c2c(O)c1-c1c(C)cc2c(C(C)C)c(O)c(O)c(C=O)c2c1O`, the max response was -14.5%. For `NCCc1cc(O)c(O)cc1O`, the max response was 5.57%. For `CC(C)=CC1C(C(=O)OCc2cccc(Oc3ccccc3)c2)C1(C)C` (centres undefined), the max response was 10.5%. In the case of `Cc1ncc(CNC(=O)N(CCCl)N=O)c(N)n1`, the max response is reported as 9.89%. Compound `CCC1(C2=NCCN2)Cc2ccccc2O1` (centres undefined) has a max response of -3.38%. In the case of `c1ccc2c(c1)OCC(C1=NCCN1)O2` (centres undefined), the max response is reported as 8.3%. For `CCC(COC(=O)c1cc(OC)c(OC)c(OC)c1)(c1ccccc1)N(C)C` (centres undefined), the max response was -7.6%. For `O=c1[nH]c2ccccc2n1CCCN1CCC(n2c(=O)[nH]c3cc(Cl)ccc32)CC1`, the max response was 2.1% and 12.4% and -15.6%. In the case of `Nc1ccncc1`, the max response is reported as -7.26% and -3.5%. With `O=[N+]([O-])c1cc([As](=O)(O)O)ccc1O` the max response was -1.97% and 10%. For `c1ccc(C2CC2)c(OCC2=NCCN2)c1`, the max response was 15.2%. For `Cc1cccc(C)c1NC1=NCCCS1`, the max response was 4% and -18.4%. In the case of `CCCN1CCC[C@@H]2Cc3[nH]ncc3C[C@H]21`, the max response is reported as -11.1% and 10.4%. `CC(C)CC(N(C)C)C1(c2ccc(Cl)cc2)CCC1` (centres undefined) showed a max response of 5.29%. `CN(C)CCN(C)CCc1ccc(Cl)c(Cl)c1` showed a max response of 4.07%. In the case of `Cc1ccc(-c2nc3ccc(C)cn3c2CC(=O)N(C)C)cc1`, the max response is reported as 1.87%. In the case of `CNCCCN1c2ccccc2CCc2ccccc21`, the max response is reported as -2.23% and 21.3%. In the case of `Oc1cccc2cccnc12`, the max response is reported as -2.95%. For `COc1ccccc1N1CCNCC1`, the max response was 10.9% and -13.3%. `CCn1cc(C(=O)O)c(=O)c2ccc(C)nc21` gave a max response of 0.0975%.
